This note sets out measurements from PubChem BioAssay.

Assay [1] is described as follows: reducers of endogenous Her2 protein level, primary screen, SKBR3 breast tumor cells, AlphaScreen, ATP viability (AID 461;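 active = Her2 level under about 52% in both replicate screens, with viability over 70% of control, limit read from the data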;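 for Her2 level: lower value means less Her2 protein in the cells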;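 for viability: percent of carrier control wells set as 100% viability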). The following applies: 18-24 h, measured here: SKBR3 viability, ATP luminescence, at 10 µM. In general terms: Bead proximity is the source of the signal in Alpha formats.
The target in assay [2] is Receptor tyrosine-protein kinase erbB-2 (Homo sapiens) (UniProt P04626). Described as above. The following applies: 18-24 h, at 10 µM, stronger effect = lower value.
Assay [3] in a line: SK-BR-3 cell growth inhibitors, pilot screen, 24 h, human (AID 572;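 active = viability at or below 10% of carrier control in both of two separate runs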;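 note: compound exposure lasted between 18 and 24 h rather than exactly 24 h; 100% = carrier-treated control wells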). The following applies: SK-BR-3 viability, CellTiter-Glo luminescence, at 10 µM, stronger effect = lower value. For orientation: Cellular ATP, detected with luciferase, serves as a proxy for viable cell number.
Assay [4] can be described thus: HUVEC growth inhibition – cell-based, human, primary screen (AID 575;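 active = viability at or below 30% in both replicate assays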;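 note: 100% = median of untreated cell wells with 0.1% DMSO on each plate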). The conditions noted are these: HUVEC proliferation, CellTiter-Glo luminescence, 72 h; at 10 µM; stronger effect = lower value.
Assay [5] is described as follows: growth inhibitors of H69AR lung tumor, primary screen, human, duplicate replicates (AID 580;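 active = viability at or under a set limit in both replicates, limit being median viability minus 3 SD, cut at about 48% in these data, passing the limit was not always enough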;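 note: 100% = mean luminescence of untreated wells and 0% = no signal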). The conditions noted are these: H69AR lung tumor cells viability, ATP luminescence, 72 h; at 10 µM; stronger effect = lower value.
Assay [6] in a line: reversal of MRP1-mediated doxorubicin resistance, pilot screen, H69AR cells, doxorubicin co-treatment (AID 601;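 active = viability loss from added drug above about 55%, and viability with drug at most 40%, in both replicates, limit read from the data, passing the limit was not always enough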). The conditions noted are these: CellTiter-Glo, 72 h, at 10 µM; for differential viability (reversal): stronger effect = higher value.
The nature of assay [7]: 384-well plate pilot, post-Golgi transport modulator project, inhibition of yeast transport mutant growth (AID 636; in the data active = inhibition above about 31%). The conditions noted are these: absorbance 615 nm, about 18 h, stronger effect = higher value.
A short description of assay [8]: growth suppression of yeast trafficking mutant, preliminary HTS, modulators of trafficking downstream of Golgi apparatus project, 1536-format plate, OD 615 nm (AID 637; in the data active = inhibition above about 30%). The following applies: yeast transport mutant growth, absorbance 615 nm, 18 h; stronger effect = higher value.
The nature of assay [9]: OD615 S. cerevisiae growth inhibition, permissive medium, pilot counter-assay, permissive growth control for S. cerevisiae lifespan shortening project (AID 705;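 active = growth inhibition above 25% in both replicates, a cutoff set 3 SD above the mean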). The conditions noted are these: OD615, 24 h, at 10 µM, stronger effect = higher value.
Assay [10] is described as follows: Restrictive medium S. cerevisiae growth inhibition, OD615, pilot screen of yeast lifespan reduction project, restrictive growth control (AID 706;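 active = growth inhibition above a set limit, 3 SD over mean compound inhibition, in both replicates, cut at about 43% in these data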;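 note: modified DeaD lifespan yeast strain shifted to restrictive glucose medium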). The following applies: OD615, 48 h, at 10 µM, stronger effect = higher value.
Assay [11] in a line: viability gain of MRP-1-high H69AR cells under doxorubicin, pilot screen, MRP-1 activator project, CellTiter-Glo, duplicate (AID 807;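 active = viability increase at or above a cutoff of the median across tested compounds plus 3 SD, cut at about 8.5% in these data, passing the limit was not always enough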;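 note: compound pretreatment 18-22 h then 72 h combined with doxorubicin; 0% = doxorubicin alone and 100% = vehicle without doxorubicin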). The following applies: H69AR viability with doxorubicin, CellTiter-Glo luminescence; at 10 µM; stronger effect = higher value.
Assay [12] is described as follows: growth suppression of beta-catenin knockout HCT116, pilot screen, human colon tumor cells (AID 823).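 Note: 0% = wells killed by 20 µM Hyamine and 100% = untreated DMSO cell wells.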 The following applies: CellTiter-Glo, 60 h, at 10 µM, stronger effect = lower value.
A short description of assay [13]: growth suppression of PTEN-deleted HCT116, pilot screen, cell-based, HCT116 clonal line, CellTiter-Glo (AID 824;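 active = viability at or below 27.92% in each of two runs, the all-compound median minus 4 SD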;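 note: 0% = 20 µM Hyamine control and 100% = vehicle cell control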). The following applies: 60 h, at 10 µM, stronger effect = lower value.
Assay [14] is described as follows: inhibitors of the yeast RAM network, pilot screen, dse1pr::URA3 reporter, 5-FOA selection (AID 869;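 active = inhibition over a set limit, the all-compound mean plus 3 SD, in both replicate runs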;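 note: 0% = DMSO wells with no growth and 100% = 10 µM 1-NA-PP1 with full growth; RAM network block rescues cells from 5-FOA so hits raise OD615 growth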). The conditions noted are these: S. cerevisiae dse1pr::URA3 5-FOA growth, OD615, 2 d; at 10 µM; stronger effect = higher value; strain carries analog-sensitive mutant Cbk1 kinase.
Assay [15] can be described thus: RAM signaling pathway blockade in yeast – S. cerevisiae, Pdr1DBD-CYC8 efflux-inhibited sensitized strain, primary screen (AID 1298;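 active = RAM network inhibition above 8.4% in each of two replicates, 3 SD over the compound average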;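 note: 0% = DMSO untreated cells without growth and 100% = 10 µM 1-NA-PP1 full growth; higher means more yeast growth rescued from 5-FOA killing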). The following applies: S. cerevisiae cbk1-as DSE1-URA3 strain, 5-FOA growth OD615, 2 d; at 50 µM; stronger effect = higher value.
Setting [16] is: H69AR cells + 2 uM doxorubicin, measured here: viability with 2 uM doxorubicin, stronger effect = lower value.
The mark [17] stands for this setting: H69AR cells, compound alone cytotoxicity.

Inconclusive results are not listed. The source made the active and inactive calls.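 Rule for the calls, unless noted: active = cell viability at or below a set limit in both duplicate runs, the limit being the all-compound median minus 4 SD (cut at about 23% in these data, passing the limit was not always enough); inconclusive = no clear call, values can overlap the other calls; inactive = the rest.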

Receptor tyrosine-protein kinase erbB-2 (Homo sapiens), sequence (P04626 whole entry, looked up): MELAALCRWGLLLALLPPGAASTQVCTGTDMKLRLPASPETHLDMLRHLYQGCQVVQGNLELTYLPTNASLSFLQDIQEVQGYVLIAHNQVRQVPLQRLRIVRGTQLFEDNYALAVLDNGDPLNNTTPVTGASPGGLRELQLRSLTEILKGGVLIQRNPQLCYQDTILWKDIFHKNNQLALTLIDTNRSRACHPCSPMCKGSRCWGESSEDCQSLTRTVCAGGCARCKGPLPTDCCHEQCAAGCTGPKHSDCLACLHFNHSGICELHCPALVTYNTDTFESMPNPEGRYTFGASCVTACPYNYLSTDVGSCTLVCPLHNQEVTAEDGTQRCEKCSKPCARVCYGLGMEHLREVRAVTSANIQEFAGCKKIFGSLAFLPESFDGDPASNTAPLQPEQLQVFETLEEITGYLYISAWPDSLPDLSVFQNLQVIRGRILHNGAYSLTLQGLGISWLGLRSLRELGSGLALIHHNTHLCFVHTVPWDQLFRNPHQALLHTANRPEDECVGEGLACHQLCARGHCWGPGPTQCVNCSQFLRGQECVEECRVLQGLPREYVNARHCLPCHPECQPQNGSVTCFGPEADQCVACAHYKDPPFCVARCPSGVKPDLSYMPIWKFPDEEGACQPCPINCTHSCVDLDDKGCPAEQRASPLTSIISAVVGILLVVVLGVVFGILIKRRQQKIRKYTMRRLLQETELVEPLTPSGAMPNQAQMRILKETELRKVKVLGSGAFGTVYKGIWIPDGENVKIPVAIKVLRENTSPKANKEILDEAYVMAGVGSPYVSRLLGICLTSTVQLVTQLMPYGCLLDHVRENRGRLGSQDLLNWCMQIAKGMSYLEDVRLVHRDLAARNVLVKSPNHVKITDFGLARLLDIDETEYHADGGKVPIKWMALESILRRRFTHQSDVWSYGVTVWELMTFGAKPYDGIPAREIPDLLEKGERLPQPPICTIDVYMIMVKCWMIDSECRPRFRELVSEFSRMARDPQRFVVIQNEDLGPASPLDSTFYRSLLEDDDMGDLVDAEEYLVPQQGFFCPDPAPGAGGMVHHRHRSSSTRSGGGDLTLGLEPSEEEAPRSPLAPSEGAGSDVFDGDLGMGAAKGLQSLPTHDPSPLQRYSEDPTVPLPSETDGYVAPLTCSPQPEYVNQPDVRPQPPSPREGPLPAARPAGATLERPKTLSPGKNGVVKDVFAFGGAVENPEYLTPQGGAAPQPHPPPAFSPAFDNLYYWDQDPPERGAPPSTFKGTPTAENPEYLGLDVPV

With `CCOC(=O)c1[nH]c(C)c(C(=O)NC)c1C`, the viability (usually a read-out of living cells in per cent, often relative to untreated cells) in assay [1] is 92%; in assay [3], 92% (inactive); in [4], 89.7% (inactive); in [5] it was 98.8% (inactive); in [6] (setting [16]) it was 85%; in [6] (setting [17]), 98.8%. Further, the viability in assay [12] is 109% (inactive); in assay [13], 90.8% (inactive). In assay [2], the Her2 level was 112% (inactive). Further, in assay [6] (H69AR cells + 2 uM doxorubicin), the differential viability (reversal) was 13.8% (inactive). For the same compound, the results for the inhibition in assay [7], in assay [8] and in [14] were -0.26% (inactive), -1.17% (inactive) and 1.32% (inactive), respectively. Also, the growth inhibition was -4.37% (inactive) in [9] and -10.2% (inactive) in assay [10]. The viability increase in [11] was -0.95% (inactive). In addition, the RAM network inhibition in [15] was -1.66% (inactive).

For `C=C(C)Cn1c(N2CC(C)CC(C)C2)nc2c1c(=O)[nH]c(=O)n2C` (stereo not given), the viability in [1] was 84%; in assay [3] it was 84% (inactive); in [4] it was 96.2% (inactive); in assay [5], 83.2% (inactive); in [6] (setting [16]), 95.1%; in [6] (setting [17]) it was 83.2%. In addition, the results for the viability in assay [12] and in assay [13] were 78.3% (inactive) and 81.2% (inactive), respectively. Besides, the Her2 level in assay [2] was 86% (inactive). Also, the differential viability (reversal) in assay [6] (H69AR cells + 2 uM doxorubicin) is -11.8% (inactive). Besides, the results for the inhibition in assay [7], in assay [8] and in assay [14] were -4.93% (inactive), 1% (inactive) and 1.05% (inactive), respectively. Also, the growth inhibition in assay [9] was -5.73% (inactive); in assay [10] it was 0.695% (inactive). In [11], the viability increase is -5.11% (inactive). Moreover, the RAM network inhibition in [15] was 1.9% (inactive).

As for `Cc1cc(C)cc(N2C(=O)CC(N3CCOCC3)C2=O)c1` (stereo not given), the viability in [1] was 104%; in [3], 104% (inactive); in assay [4], 100% (inactive); in assay [5], 191% (inactive); in assay [6] (setting [16]), 92.2%; in [6] (setting [17]) it was 191%. For the same compound, the viability was 102% (inactive) in [12] and 92.5% (inactive) in [13]. In assay [2], the Her2 level is 84% (inactive). Besides, in [6] (H69AR cells + 2 uM doxorubicin), the differential viability (reversal) was 98.5% (inactive). The inhibition (usually the relative decrease from the control value, in per cent) in [7] was -1.89% (inactive); in assay [8] it was 0.82% (inactive); in [14], 0.41% (inactive). In addition, the growth inhibition was -9.16% (inactive) in assay [9] and -2.19% (inactive) in [10]. Moreover, the viability increase in assay [11] is -0.95% (inactive). For the same compound, the RAM network inhibition in assay [15] was 0.87% (inactive).

Turning to `COc1ccc(S(=O)(=O)N(CC(=O)N2CCN(c3ccccc3OC)CC2)c2ccccc2)cc1`, the viability in assay [1] is 74%; in assay [3] it was 74% (inactive); in assay [4] it was 51.8% (inactive); in assay [5], 86.8% (inactive); in assay [6] (setting [16]) it was 95.4%; in assay [6] (setting [17]), 86.8%. Also, the viability was 67.2% (inactive) in assay [12] and 72.3% (inactive) in [13]. The Her2 level in [2] is 108% (inactive). Moreover, the differential viability (reversal) in assay [6] (H69AR cells + 2 uM doxorubicin) is -8.61% (inactive). In addition, the inhibition in assay [7] was -6.35% (inactive); in assay [8] it was -2.3% (inactive); in [14], 0.87% (inactive). In addition, the growth inhibition in assay [9] and in [10] was -11.3% (inactive) each time. The viability increase in assay [11] is 5.84% (inactive). Also, the RAM network inhibition in assay [15] was 2.02% (inactive).

Take `CSc1cccc(NS(=O)(=O)c2ccccc2)c1`: the viability in [1] is 78.5%; in [3], 78.5% (inactive); in assay [4], 107% (inactive); in assay [5], 88.7% (inactive); in assay [6] (setting [16]) it was 87.7%; in [6] (setting [17]), 88.7%. Besides, the viability in assay [12] is 92.1% (inactive); in assay [13] it was 95% (inactive). Further, in assay [2], the Her2 level is 88% (inactive). For the same compound, in assay [6] (H69AR cells + 2 uM doxorubicin), the differential viability (reversal) is 1.02% (inactive). For the same compound, the inhibition in assay [7] is -0.9% (inactive); in assay [8], -5.33% (inactive); in [14] it was 0.96% (inactive). Further, the values for the growth inhibition in assay [9] and in assay [10] were -0.535% (inactive) and 3.39% (inactive), respectively. Further, the viability increase in assay [11] is 0.44% (inactive). Further, the RAM network inhibition in [15] was 0.21% (inactive).
